From PubChem BioAssay (NCI)
The panel holds about 83,000 compounds, 20% with a hit somewhere; the sample as a whole holds those more often.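 The test compound was applied at a single concentration to cells in 96-well plates for 48 hours, and percent growth was recorded.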 A number with no mark means an inactive call. Calls of active or inactive are those of the source. How the source made its calls: active means growth percent below 10; inactive means the rest.

Tests used:
Test in all cases: NCI-60 one-dose screen, 48 h (100 = growth as untreated, 0 = no growth, -100 = all killed)
Conditions in all cases: 10 µM unless noted
HCT-15 colon = tested on: HCT-15 colon
HT29 colon = tested on: HT29 colon
SNB-75 CNS = tested on: SNB-75 CNS
SNB-19 CNS = tested on: SNB-19 CNS
U251 CNS = tested on: U251 CNS
PC-3 prostate = tested on: PC-3 prostate
SK-MEL-5 melanoma = tested on: SK-MEL-5 melanoma
UACC-62 melanoma = tested on: UACC-62 melanoma
LOX IMVI melanoma = tested on: LOX IMVI melanoma
SK-MEL-28 melanoma = tested on: SK-MEL-28 melanoma

SMILES	growth (HCT-15 colon)	growth (HT29 colon)	growth (SNB-75 CNS)	growth (SNB-19 CNS)	growth (U251 CNS)	growth (PC-3 prostate)	growth (SK-MEL-5 melanoma)	growth (UACC-62 melanoma)	growth (LOX IMVI melanoma)	growth (SK-MEL-28 melanoma)
O=C1Nc2ccccc2C2c3cccn3-c3ccccc3CN12 (stereo not given)	38%	11.3%	21.1%	73.4%	14.7%	48.6%	43.1%	35%	63%	66.6%
C1CCC([PH+](C2CCCCC2)C2CCCCC2[PH+](C2CCCCC2)C2CCCCC2)CC1.O=C(C1[CH-]CCCC1)C1CCCC[N-]1.[Au] (stereo not given)	2.02% (active)	-43.7% (active)	-6.22% (active)	-95.2% (active)	-84.1% (active)	-6.85% (active)	-98.8% (active)	-85.8% (active)	-95.9% (active)	-69.5% (active)
C/C(=C\c1ccn(-c2ccc(N)c(F)c2)n1)[C@@H]1C[C@@H]2O[C@]2(C)CCC[C@H](C)[C@H](O)[C@@H](C)C(=O)C(C)(C)[C@@H](O)CC(=O)O1	11.4%	14.9%	-16.9% (active)	38.4%	24%	14.7%	14.7%	21.7%	32.4%	58.3%
COC(=O)[C@@H](C)C[C@H](Cc1ccccc1)NC(=O)c1csc([C@@H](C[C@H](C(C)C)N(C)C(=O)[C@@H](NC(=O)[C@H]2CCCCN2C)C(C)C)OC(C)=O)n1	15%	5.25% (active)	5.98% (active)	65.6%	-1.97% (active)	7.77% (active)	-50.2% (active)	41.7%	14.2%	39.2%
CC12CCC3C(C=CC4=C(N)C(=O)CCC43C)C1CCC2=O (stereo not given)	73%	51.2%	94.2%	103%	54.2%	46.5%	69.7%	81%	60.6%	103%
O=C([O][Hg][CH2]C1COCC([CH2][Hg][O]C(=O)c2ccccc2)O1)c1ccccc1 (stereo not given)	-83% (active)	50.4%	92%	102%	58.9%	91.9%	102%	91%	11.4%	115%
O=Cc1cn(Cc2ccc(Cl)cc2)c2ccccc12	89.7%	106%	86.7%	89.7%	75.5%	82.3%	94.4%	-0.449% (active)	88.2%	96.4%
NC(=O)c1c(Br)n(C2OC(CO)C(O)C2O)c2ncnc(N)c12 (stereo not given)	3.75% (active)	16.3%	37.5%	53.9%	33.4%	-10.5% (active)	50.7%	8.21% (active)	1.47% (active)	-4.78% (active)
CC[C@@H]1[C@@H](C)O[C@@](O)([C@@H](C)[C@H](O)[C@H](C)[C@H]2OC(=O)/C=C/C=C/[C@H](C)[C@@H]([C@@H](C)[C@@H](O)[C@H](C)[C@@]3(O)C[C@@H](O[C@H]4C[C@@H](O)[C@H](O)C(C)O4)[C@H](CC)[C@@H](C)O3)OC(=O)/C=C/C=C/[C@@H]2C)C[C@H]1O[C@@H]1C[C@@H](O)[C@H](O)C(C)O1 (stereo not given in full)	-84.4% (active)	-84% (active)	-97.6% (active)	-81.6% (active)	-92.8% (active)	-88.4% (active)	-96.2% (active)	-73.3% (active)	-94% (active)	-92.1% (active)
O=C(N/N=C/c1ccc(N(CCCl)CCCl)cc1)c1cccc2ccccc12	56.1%	39.4%	76.7%	80.6%	60.9%	61.5%	70.6%	46.5%	61.3%	83%
COc1ccc(-n2c(C)nc3cc(OC)c(OC)cc3c2=O)cc1OC	111%	106%	92.2%	102%	94.4%	101%	104%	104%	101%	109%
CN(C)C(=O)Oc1ccccc1	98.1%	118%	89.1%	115%	103%	94.8%	113%	109%	92.4%	111%
COc1cc(C=Nc2cc(Cl)cc(Cl)c2)ccc1N(CCCl)CCCl	96.2%	81.5%	84.1%	89.8%	86.9%	63.1%	93.9%	82.9%	78.7%	104%
Cc1ccc(C(Cc2ccccc2)NCCO)cc1 (stereo not given)	103%	65.4%	87.1%	99.3%	87.8%	69.4%	98.4%	94.7%	100%	61.9%
COc1cc2c(c(OC)c1OC)-c1ccc([O-])c(=O)cc1[C@@H](NC(C)=O)CC2.COc1cc2c(c(OC)c1OC)-c1ccc([O-])c(=O)cc1[C@@H](NC(C)=O)CC2.[Cu+2]	15.8%	9.61% (active)	50.1%	25.2%	22.3%	35.1%	19.2%	23.5%	36.3%	48.5%
Nc1ncnc2n[nH]nc12	63.4%	79.7%	90.6%	93.5%	70.1%	64.5%	72.5%	46.7%	43.9%	87.6%
N#CC1(C#N)C(c2ccc(N(CCCl)CCCl)cc2)OC23CCCCC2C1(C#N)C(=N)O3 (stereo not given)	90.6%	106%	63.3%	84.4%	75.8%	74.8%	83.3%	53.2%	68.6%	111%
CN(C)C(=O)Oc1ccccc1-c1ccccc1	103%	101%	107%	104%	101%	91.9%	102%	104%	97%	116%
CN(C)C(=O)Oc1ccc(Br)cc1	105%	109%	89%	107%	98.3%	97.1%	98.8%	113%	96.4%	104%
CCOC(=O)N1CC1	96.3%	97.5%	90.8%	98.4%	96.3%	88.1%	101%	88.4%	92.7%	103%
CC12CCC3C(CCC4=CC(=O)CCC43CF)C1CCC2=O (stereo not given)	106%	116%	90.1%	109%	111%	97.4%	109%	115%	96.6%	117%
C=CCCCN=C=S	55.4%	37.4%	64.2%	84.2%	79.5%	87%	95.1%	63.4%	53.8%	83.2%
CC[C@H](C)[C@H](NC(=O)N[C@@H](C)c1ccccc1)C(=O)N(C)[C@H](C[C@@H](OC(C)=O)c1nc(C(=O)N[C@@H](Cc2ccccc2)C[C@H](C)C(=O)OC)cs1)C(C)C	12.3%	-24.4% (active)	-0.0971% (active)	56.7%	13.1%	22.6%	-33.7% (active)	11.4%	18%	44.6%
O=C(CCCCCCC(=O)Nc1ccc(N(CCCl)CCCl)cc1)NO	72%	30.5%	6.28% (active)	45%	17.9%	54.6%	-56.6% (active)	14.5%	-19.9% (active)	35.3%
COc1cc(C=Nc2cccc(C(=O)O)c2)ccc1N(CCCl)CCCl	97.8%	98.1%	101%	102%	100%	101%	98.7%	96.7%	101%	103%
COC(=O)[C@@H](C)C[C@H](Cc1ccccc1)NC(=O)c1cccc([C@@H](C[C@H](C(C)C)N(C)C(=O)[C@@H](NC(=O)[C@H]2CCCCN2C)C(C)C)OC(C)=O)n1	10.6%	6.05% (active)	26.5%	18.5%	14.6%	28.7%	-50.6% (active)	29.1%	13.6%	67.2%
